Screening data as filed in PubChem.
FBW7 activator = activators of human E3 ligase FBW7 | AlphaScreen FBW7–phospho-cyclin E peptide binding, activator screen | hit rate 0.13% among 650,000 | Q969H0 | normalized activity (activation), % at 26.1 µM; in the data active means normalized activity above about 1.9%;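 further: purified mutant Fbw7 with reduced substrate affinity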
Target sequence (Q969H0 whole entry, looked up): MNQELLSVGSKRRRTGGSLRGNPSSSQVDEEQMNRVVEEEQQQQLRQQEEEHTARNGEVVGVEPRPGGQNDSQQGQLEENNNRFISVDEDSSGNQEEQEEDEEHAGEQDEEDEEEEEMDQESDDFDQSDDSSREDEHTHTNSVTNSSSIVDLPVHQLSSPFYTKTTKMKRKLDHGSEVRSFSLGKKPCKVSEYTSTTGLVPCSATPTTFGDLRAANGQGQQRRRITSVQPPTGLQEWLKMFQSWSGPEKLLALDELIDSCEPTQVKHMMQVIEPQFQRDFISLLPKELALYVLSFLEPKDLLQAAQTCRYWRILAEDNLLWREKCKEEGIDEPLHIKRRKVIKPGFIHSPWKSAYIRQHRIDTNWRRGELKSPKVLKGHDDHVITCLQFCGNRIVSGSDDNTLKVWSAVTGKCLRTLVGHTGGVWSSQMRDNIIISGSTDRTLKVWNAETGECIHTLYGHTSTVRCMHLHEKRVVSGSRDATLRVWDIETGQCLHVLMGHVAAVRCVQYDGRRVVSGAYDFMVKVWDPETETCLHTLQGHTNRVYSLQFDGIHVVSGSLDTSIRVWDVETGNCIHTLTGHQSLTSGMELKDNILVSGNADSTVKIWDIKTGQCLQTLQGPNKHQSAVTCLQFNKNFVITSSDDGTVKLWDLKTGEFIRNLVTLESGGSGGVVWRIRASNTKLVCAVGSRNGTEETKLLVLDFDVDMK
GPR151 activ = activates the human receptor GPR151; Q8TDV0; PathHunter beta-arrestin GPR151 cells, luminescence; activation, % at 11.2 µM; hit rate 1% among 650,000; AID 1508602; in the data active means activation above about 4.9%;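 further: 0% = median of compound wells and 100% = cells with positive control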
MITF inh = inhibitors of human MITF; hit rate 0.91% among 650,000; inhibition, % at 2.6 µM; AID 1259374; AlphaScreen MITF homodimerization, bead proximity signal; O75030; in the data active means inhibition above about 50%;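 further: 0% = vehicle wells with protein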
TEAD-YAP block = TEAD-YAP interaction inhibition. HEK-TIYL cells, TEAD-Gal4/YAP UAS-luciferase luminescence. inhibition, % at 9.12 µM. hit rate 1.4% among 640,000; in the data active means inhibition above about 32%;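 further: 0% = median of test compound wells and 100% = reference inhibitor wells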
An asterisk follows results filed as active. The list is not random: actives were taken first. Their share in the collection is about 3.5%.

SMILES | FBW7 activator | GPR151 activ | MITF inh | TEAD-YAP block
O=C(COc1cccc([N+](=O)[O-])c1)Nc1ccc(-c2nnc(-c3ccccc3)o2)cc1 | 0.4 | -0.8 | 9.6 | -9.8
CC(=O)Nc1ncc(Cc2ccccc2F)s1 | -0.2 | 0.2 | 10.1 | -0.4
COc1ccc(Br)c(C(=O)OCc2ccccc2C#N)c1 | 0.5 | -0.2 | 8.1 | 3.2
O=C(c1cc(COc2cccc3cnccc23)on1)N1CCN(C(=O)c2cccs2)CC1 | -0.1 | 2.9 | -0.4 | 42.8*
CC(=O)c1cc2c(cc1NC(=O)c1ccccc1)OCCO2 | 0.2 | -0.5 | 13.3 | -0.1
COc1ccc(CC(=O)N2CCC(c3nc(C)ncc3-c3ccncc3)CC2)cc1 | 2.4* | 0.0 | 16.6 | -17.4
Cc1ccsc1CN1CCc2nnc(CNC(=O)c3ccccc3)n2CC1 | 0.0 | 0.6 | 1.8 | 1.4
CCOC(=O)CSC1=C(C#N)C(c2ccc(Cl)cc2)CC(=O)N1 (configuration not stated) | 0.0 | -1.2 | -1.2 | -13.0
CN(CCCN1c2ccccc2CCc2ccccc21)CC(=O)c1ccc(Cl)cc1 | 0.1 | -2.1 | 6.3 | -6.3
O=C(Nc1ccc(-c2ccc([N+](=O)[O-])cc2)cc1)c1ccccc1O | -0.1 | -0.7 | -1.6 | 45.3*
CCOC(=O)CC1COCCN1Cc1cn[nH]c1-c1ccc2cc(OC)ccc2c1 (configuration not stated) | 0.1 | 0.2 | 12.6 | 46.0*
CCC(=O)Nc1sc2c(c1C(N)=O)CCCC2 | -0.2 | 1.3 | -10.1 | 11.0
COc1cccc(NC(=O)c2sc(NC(=O)/C=C/c3ccccc3)nc2C)c1 | 0.0 | -0.7 | -8.0 | 55.4*
Cc1ccc(-c2cnc3ccc(NC4CCC(O)CC4)nn23)cc1C (configuration not stated) | -0.2 | -0.1 | -20.8 | -7.0
O=C(NN1C(=O)c2cccc3c([N+](=O)[O-])ccc(c23)C1=O)c1ccc([N+](=O)[O-])cc1 | 2.6* | 0.1 | 16.7 | 8.1
O=C(Nc1sc2c(c1C(=O)O)CCCCC2)c1ccccc1 | 0.1 | -8.9 | 13.6 | 45.7*
CCCOC(=O)c1cccc(NC(=O)COc2ccc(Br)cc2)c1 | -0.4 | 0.9 | 14.6 | -17.6
COc1ccccc1-c1c(C(F)(F)F)oc2cc(OC(=O)N3CCOCC3)ccc2c1=O | 0.1 | 0.7 | 13.2 | 52.2*
CN(C)S(=O)(=O)c1ccc(C(=O)NN)cc1 | 0.2 | -0.4 | -13.3 | 2.9
CCOC(=O)c1sc2nc(SCC(=O)Nc3ccc(OCC)cc3)n(CCC3=CCCCC3)c(=O)c2c1C | 0.0 | 0.2 | -3.3 | -12.3
c1cnc(Nc2nc(Nc3ccc4c(c3)OCO4)c3[nH]cnc3n2)cn1 | 20.0* | -0.9 | 14.7 | 30.7
O=C(Nc1ccc(Br)cc1)c1cccc(S(=O)(=O)NCc2ccccc2)c1 | -0.1 | 2.5 | -1.1 | 40.6*
Oc1ccc(Nc2nc3nonc3nc2Nc2cccc(Br)c2)cc1 | -0.2 | 3.5 | 12.1 | 45.4*
COc1cccc(C2c3c(oc4ccc(C)cc4c3=O)C(=O)N2CCN2CCOCC2)c1 (configuration not stated) | 0.2 | 1.0 | -5.8 | -17.6
CCCCC(=O)c1ccc(OC(=O)/C=C/c2ccc(OC)cc2)cc1 | -0.2 | 3.5 | -6.2 | 2.8
SMILES | FBW7 activator | GPR151 activ | MITF inh | TEAD-YAP block
CC(=O)Nc1ccc(NC(C)=O)c2c1C(=O)c1c(NC(C)=O)ccc(NC(C)=O)c1C2=O | -0.1 | 1.5 | 82.0* | 1.1
CSc1ccc(-c2ccc(-n3ccnc3)cc2)nn1 | -0.1 | -7.8 | -37.2 | 52.0*
CCOc1ccc(C(=O)Nc2ccc(OCC(=O)O)cc2)cc1 | 0.1 | 0.0 | 12.2 | 47.7*
COc1ccccc1N1CCN(C(=O)CSc2nc3c(sc(=S)n3CCc3ccccc3)c(=O)n2-c2ccccc2OC)CC1 | 0.0 | -0.1 | 3.0 | 3.8
CN(C)c1ccc(-c2nc3ccccc3[nH]2)cc1 | 0.2 | -10.1 | 20.6 | 95.7*
CCCCc1ccc(-c2ccccc2)nc1 | -0.1 | -0.3 | -0.7 | -18.9
CCC(=O)NC(c1nnc2n1CCN(Cc1ccc3cccc(OC)c3n1)CC2)C(C)C (configuration not stated) | 0.0 | 0.8 | 14.0 | -5.2
O=C(O)c1ccc(NC(=O)c2ccc(Cl)cc2Cl)cc1 | 0.0 | 1.6 | -19.5 | 45.3*
CCn1c(COc2ccccc2C)nnc1SCC(=O)N1CCCC(C)C1 (configuration not stated) | 0.1 | 0.2 | -6.8 | -6.8
C[C@H](Nc1nc(-c2cccc3ncccc23)cnc1N)c1ccccc1 | 0.1 | -0.7 | 13.6 | 59.7*
C=CCc1cccc(Cl)c1OCCCN1CCN(C)CC1 | 0.5 | -1.4 | 19.5 | 1.5
O=C(N/N=C/c1c2ccccc2cc2ccccc12)C(=O)Nc1ccccc1F | 0.0 | 0.7 | 6.5 | -0.2
Cc1nn(C(C)C(=O)N2CCCC2)c(C)c1[N+](=O)[O-] (configuration not stated) | 0.1 | -1.6 | 2.9 | 3.2
Fc1ccc(Nc2nc3nonc3nc2Nc2ccc(F)cc2F)c(F)c1 | 0.3 | 1.8 | 19.3 | 89.7*
COc1ccc(-c2cncc3ccc(C(=O)NCc4ccncc4)nc23)cc1 | -0.6 | -1.5 | 13.7 | 76.6*
C=CCC(=O)N1CCC2(CC1)CC2C(=O)Nc1ccc(SC)cc1 (configuration not stated) | -0.2 | -0.2 | -6.5 | -16.4
COc1ccccc1NC(=O)CSc1nc2ccsc2c(=O)n1-c1cccc(Cl)c1Cl | 0.0 | 1.1 | 0.8 | 0.7
COc1cc(/C=C/C(=O)Nc2ccc3nc(N4CCN(c5ncccn5)CC4)cc(C)c3c2)cc(OC)c1OC | 0.0 | 1.7 | 0.9 | 42.2*
O=C(Nc1ccc(S(=O)(=O)NCCc2ccccc2)cc1)c1ccc([N+](=O)[O-])cc1 | 0.3 | -1.0 | -15.4 | 31.9*
CC(CCc1ccccc1)Nc1ncnc2sccc12 (configuration not stated) | 0.3 | 1.9 | 8.3 | 51.5*
CCCCCn1c(SCC(=O)OCC)nc2cc(C(=O)NCc3cccc(Cl)c3)ccc2c1=O | 0.1 | 0.0 | -1.0 | 1.3
CC(=O)Nc1ccc(Nc2nc(C)c([N+](=O)[O-])c(Nc3ccccc3)n2)cc1 | -0.1 | 2.6 | 5.8 | 28.5
O=C(CNCCCN1CCOCC1)Nc1ccc(N2CCCCC2)cc1 | -0.3 | 1.2 | 49.9 | -2.2
CCOC(=O)C1CCN(C(=O)c2cnn(-c3ccccc3)c2-n2cccc2)CC1 | -0.1 | -0.2 | 11.3 | 1.6
O=C(O)COc1ccccc1/C=C1\C(=O)NC(=O)N(c2cccc([N+](=O)[O-])c2)C1=O | -0.2 | -1.6 | 54.8* | 0.4
CCOc1ccc(Nc2nc(NCc3ccccc3)c3ccccc3n2)cc1 | -0.4 | 2.8 | 1.1 | 33.4*
CN(C)c1cccc(Nc2nc(NC3CC3)c3ncn(-c4ccsc4)c3n2)c1 | 0.1 | -0.3 | -0.5 | 32.6*
Cc1cccc(/C=C2\SC(=S)N(CCC(=O)O)C2=O)c1 | 0.3 | -3.4 | 15.6 | 33.9*
O=C(N/N=C/c1ccc(O)c(O)c1O)c1ccc(Cl)cc1Cl | -0.4 | -0.5 | 36.9 | 5.0
c1ccc2c(c1)nnn2CN1CCN(Cn2nnc3ccccc32)CC1 | -0.1 | 0.4 | -2.9 | -3.2
